Data on five compounds can be found in PubChem BioAssay AID798 (PCMD, 2007).

A word on the inhibition: it is the drop in the measured response relative to a control, in per cent.

The whole screen tested about 220,000 compounds, of which about 300 (0.14%) were called active. This is one part of a sample in which actives are shown more often than they occur. Values without a mark were called inactive.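 The calls were made as follows: active = inhibition of at least 40%; inactive = inhibition below 40%.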

Chain of Coagulation factor XI (Homo sapiens) (P03951 19-387 limits assumed): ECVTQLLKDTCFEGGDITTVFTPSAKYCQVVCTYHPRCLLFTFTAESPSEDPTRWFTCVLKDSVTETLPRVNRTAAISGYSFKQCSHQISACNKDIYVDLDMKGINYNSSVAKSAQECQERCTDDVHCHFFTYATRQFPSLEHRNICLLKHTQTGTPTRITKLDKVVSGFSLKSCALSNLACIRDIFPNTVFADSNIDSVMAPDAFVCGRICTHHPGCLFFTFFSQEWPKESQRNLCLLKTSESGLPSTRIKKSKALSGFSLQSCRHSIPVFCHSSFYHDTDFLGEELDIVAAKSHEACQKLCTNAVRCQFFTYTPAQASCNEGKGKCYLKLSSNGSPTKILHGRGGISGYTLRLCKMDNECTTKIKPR
Chain of Coagulation factor XI (Homo sapiens) (P03951 388-625 limits assumed): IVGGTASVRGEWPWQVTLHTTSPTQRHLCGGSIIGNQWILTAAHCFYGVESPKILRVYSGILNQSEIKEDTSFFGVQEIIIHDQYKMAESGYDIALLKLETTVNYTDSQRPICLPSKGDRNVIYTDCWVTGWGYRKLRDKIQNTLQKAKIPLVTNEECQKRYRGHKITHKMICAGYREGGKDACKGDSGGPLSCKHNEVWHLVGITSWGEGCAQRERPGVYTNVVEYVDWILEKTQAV

This assay concerns the target Coagulation factor XI (Homo sapiens) (UniProt P03951). Description: human FXIa protease inhibitors, primary screen, biochemical, 1536-well (AID 798).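 Also: fluorescence of freed AMC excited at 355 nm; 0% = enzyme without compound and 100% = no enzyme blank.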 The note with it: purified FXIa, Boc-Glu-Ala-Arg-AMC fluorogenic substrate; at 5 µM; hits give high values.
Regarding `NCC(O)c1ccc(O)cc1` (stereo not given), the inhibition is 47.9% (active).
The result for `CCCCCn1c(=O)c(C(=O)NCc2ccccn2)c(O)c2ccccc21` reads 4.5%; that for `CSc1ccc(C(=O)C2CCCN(Cc3ccn[nH]3)C2)cc1` (stereo not given), 2.72%.
As to `CC(C)c1ccc(-n2c(O)c(/C=N/N3CCOCC3)c(=O)[nH]c2=S)cc1`, the inhibition was -2.81%.
For `Cc1ccc(Cn2c(C)c3cnn(CC(=O)N4CCC5(CC4)OCCO5)c(=O)c3c2C)cc1`, the inhibition is -2.43%.
